The panel holds about 83,000 compounds, 20% with a hit somewhere; the sample as a whole holds those more often.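 Testing used 96-well plates and a 48-hour single-concentration exposure. Example: -40 means 40% of the starting cells died.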 Unmarked numbers belong to inactive results. Calls of active or inactive are those of the source. The calls were made as follows: active = growth percent below 10; inactive = the rest.
Legend:
Assay in all cases: NCI-60 one-dose screen, 48 h (100 = growth as untreated, 0 = no growth, -100 = all killed)
Details in all cases: 10 µM unless noted
T-47D breast = tested on: T-47D breast
BT-549 breast = tested on: BT-549 breast
MDA-MB-435 melanoma = tested on: MDA-MB-435 melanoma
SW-620 colon = tested on: SW-620 colon
MCF7 breast = tested on: MCF7 breast
HCT-116 colon = tested on: HCT-116 colon
HCC-2998 colon = tested on: HCC-2998 colon
KM12 colon = tested on: KM12 colon

SMILES	growth (T-47D breast)	growth (BT-549 breast)	growth (MDA-MB-435 melanoma)	growth (SW-620 colon)	growth (MCF7 breast)	growth (HCT-116 colon)	growth (HCC-2998 colon)	growth (KM12 colon)
COc1cccc(CNc2c3ccccc3nc3ccccc23)c1	45.9%	68.7%	43%	25.5%	14.6%	9.89% (active)	39.3%	35.9%
COc1ccc(/C=C/C(=O)c2cc(OC)c(OC)c(OC)c2)cc1OCC(=O)Nc1nc2ccc(OC(F)(F)F)cc2s1	24.3%	25.7%	-51.3% (active)	6.16% (active)	4.06% (active)	-75.5% (active)	90.6%	-14.3% (active)
CN(C)CCN1C(=O)c2cccc3c(/C=C/CN4C(=O)c5cccc6cccc(c56)C4=O)ccc(c23)C1=O	97.6%	97%	89.3%	11.9%	-71.6% (active)	9.57% (active)	36.4%	-79.4% (active)
Cc1ccc(-c2nc(SCc3nc4cc(Cl)c(Cl)cc4[nH]3)[nH]c(=O)c2C#N)cc1	85.4%	92.5%	105%	109%	101%	93.1%	110%	96.6%
Cc1nc2sc(C(=O)Nc3cccc(Br)c3C)c(N)c2cc1C(O)c1ccccc1 (stereo not given)	25.3%	28.2%	3.98% (active)	20.4%	10.9%	6.83% (active)	11.3%	5.99% (active)
Nc1nc(N)c2c(n1)NC(c1cccc(Nc3ccnc4cc(C(F)(F)F)ccc34)c1)CC(c1ccc(Br)cc1)=N2 (stereo not given)	68.9%	114%	-25.8% (active)	31.1%	17.3%	16.2%	55.1%	28.3%
CCOC(=O)c1c(C)nc2c(c1N)/C(=C/c1ccc(OC)cc1)C(=O)N2Cc1ccccc1	40.7%	63.6%	63.4%	55.6%	22.8%	36.8%	62.8%	33.6%
NC(N)=NS(=O)(=O)c1ccc(NC2=C(I)C(=O)c3ncccc3C2=O)cc1	106%	108%	109%	91.1%	97.9%	102%	111%	105%
O=C(Nc1cnc(Nc2ccc(N3CCOCC3)nc2)nc1Oc1ccc(C(F)(F)F)cc1)c1ccncc1	72.9%	75.8%	91.3%	97.5%	77.3%	61.9%	110%	91%
COc1cnc2c(c1)C(=O)c1c-2n(CCCCl)c(=O)c2ccncc12	28.9%	56.8%	79.2%	36.3%	17.9%	40.4%	75.6%	67.8%
C=CCOC(=O)C1=C(C)N(CC)C(=O)NC1c1c(Cl)n(C)c2ccccc12 (stereo not given)	91%	102%	98.1%	101%	98.7%	90%	91.2%	85.7%
CCN1C(=O)N(CC)C2C1NN=c1s/c(=C\c3ccc[nH]3)c(=O)n12 (stereo not given)	31%	51.2%	-57% (active)	16.9%	17.6%	17%	33.1%	8.23% (active)
C#CCOc1cccc(-c2ncnc3cc(NC(=O)C=C)ccc23)c1	37.6%	43.5%	30%	21.4%	13.5%	27.2%	91.5%	31.1%
CC(C)(C)n1cc(-c2ccnc(NCCNS(=O)(=O)c3ccc(O)cc3)c2)c(-c2cccc(O)c2)n1	88.4%	93.6%	101%	103%	81.5%	82.4%	122%	94.7%
CCN1CCN(c2cc(C)nc(N(CCNc3ccnc4cc(Cl)ccc34)Cc3ccc4c(c3)OCO4)n2)CC1	-62.1% (active)	36.4%	-66.3% (active)	0.855% (active)	-37.3% (active)	-23.2% (active)	-46% (active)	5.74% (active)
CCN1C(=O)N(CC)C2C1NN=c1s/c(=C\c3cnc(C)n3C)c(=O)n12 (stereo not given)	24.9%	50.1%	-69.1% (active)	9.38% (active)	14.5%	23.2%	45.6%	16.1%
CCN1C(=O)N(CC)C2C1NN=c1s/c(=C\c3ccc(C(F)(F)F)cc3)c(=O)n12 (stereo not given)	64.7%	9.68% (active)	-26.5% (active)	20.7%	15.9%	9.6% (active)	9.59% (active)	15.2%
COC1=C(C)C(=O)N2[C@@H]1[C@H](c1ccccc1)OC21C=CC(=O)C=C1	17.6%	-34.1% (active)	-48.8% (active)	-36% (active)	7.61% (active)	-51% (active)	35.7%	52.8%
Cn1ccc(=O)nc1	99.1%	110%	106%	53.5%	52.2%	60.6%	96.8%	95%
CC1(C)CC[C@]23CC[C@]4(C)[C@H](CC[C@@H]5[C@@]6(C)C/C(=C/c7ccncc7)C(=O)C(C)(C)[C@@H]6CC[C@]54C)[C@H]2[C@H]1OC3	41.5%	99.3%	66.6%	61.3%	55.3%	50%	93%	68.4%
COc1ccc(CCN(CC(=O)N(CC(N)=O)C2CCC[C@@H]2OCc2ccccc2)C(=O)CN(C(=O)CN(CCc2ccc(Cl)cc2)C(=O)CN(C(=O)CN(C)Cc2ccccc2F)[C@H](C)C2CCCCC2)[C@H](C)C2CCCCC2)cc1OC (stereo not given in full)	27%	47.3%	26%	53.2%	14.1%	22.4%	0.406% (active)	20.2%
O=C1/C(=C\c2ccccn2)c2ccccc2N1c1c(Cl)cccc1Cl	4.47% (active)	-17.7% (active)	-5.05% (active)	-56.9% (active)	2.29% (active)	-94.4% (active)	-82.1% (active)	-2.11% (active)
COc1ccc(C#Cc2ccc(=O)oc2-c2cc(OC)c(OC)c(OC)c2)cc1O	45.2%	44.8%	0.895% (active)	31.2%	16%	14.9%	9.46% (active)	26.8%
[2H]C([2H])([2H])Oc1ccc(F)cc1/C=C/C(=O)/C=C(O)/C=C/c1cc(F)ccc1OC([2H])([2H])[2H]	73.5%	93.3%	84.5%	102%	70%	83.9%	105%	98.4%
Cc1ccccc1Nc1cc(O)c2c(=O)cc(-c3ccccc3)oc2c1	36.5%	47.1%	1.9% (active)	21%	15.5%	15.2%	76.7%	36.4%
COc1ccc(/C(C)=C(\c2ccc(Cl)cc2)c2ccc(OCCN3CCCCC3)cc2)cc1	48.1%	73.1%	58%	24.5%	20.3%	31.9%	91.3%	25.7%
CC1=CC(c2ccco2)=C2C(N)=NNC2N1 (stereo not given)	85.1%	100%	101%	102%	91%	100%	99.2%	105%
Cc1ccc2c(=O)cc(C(=O)Nc3sc4c(c3C(=O)NCc3cccnc3)CCCC4)oc2c1C	94%	107%	101%	101%	96.8%	109%	106%	97.1%
C/C(=N\O)c1ccc(NC(=O)CSc2nnc(-c3cc(-c4ccc(S(C)(=O)=O)cc4)nc4ccccc34)n2-c2ccccc2)cc1	63%	88.2%	93.5%	97.4%	85.6%	83.7%	105%	81.9%
COc1ccc(C(=O)c2cc3c(N)c(C(=O)Nc4ccccc4)sc3nc2C)cc1	39%	60.6%	-5.47% (active)	28.2%	20.7%	13.4%	19%	14.9%

Source: PubChem BioAssay (NCI)
